Test results published in ChEMBL document CHEMBL2218924, “A broad activity screen in support of a chemogenomic map for kinase signalling research and drug discovery” (Biochem J, 2013).

Legend:
[1] = molecular target: Serine/threonine-protein kinase WNK2 (Homo sapiens) (UniProt Q9Y3S1); settings: at 10 µM
[2] = molecular target: Serine/threonine-protein kinase WNK3 (Homo sapiens) (UniProt Q9BYP7); settings: at 10 µM
[3] = molecular target: Tyrosine-protein kinase Yes (Homo sapiens) (UniProt P07947); settings: at 1 µM
Chain of Tyrosine-protein kinase Yes (Homo sapiens) (P07947 2-543 limits assumed): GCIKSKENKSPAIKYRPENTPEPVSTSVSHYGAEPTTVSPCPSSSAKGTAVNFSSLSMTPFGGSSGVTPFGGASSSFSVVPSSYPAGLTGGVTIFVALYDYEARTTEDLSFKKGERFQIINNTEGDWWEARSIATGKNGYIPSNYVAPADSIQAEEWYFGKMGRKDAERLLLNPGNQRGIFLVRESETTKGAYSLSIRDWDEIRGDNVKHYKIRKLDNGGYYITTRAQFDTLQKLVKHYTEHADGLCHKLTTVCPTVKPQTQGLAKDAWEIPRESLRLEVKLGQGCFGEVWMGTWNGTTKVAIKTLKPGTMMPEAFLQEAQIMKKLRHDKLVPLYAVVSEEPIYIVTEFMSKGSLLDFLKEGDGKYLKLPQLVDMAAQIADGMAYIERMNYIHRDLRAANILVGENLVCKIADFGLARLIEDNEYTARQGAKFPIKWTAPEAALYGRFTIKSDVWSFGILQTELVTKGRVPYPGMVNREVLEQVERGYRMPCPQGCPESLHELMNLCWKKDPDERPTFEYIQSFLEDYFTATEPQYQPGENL

[4] = molecular target: Tyrosine-protein kinase Yes (Homo sapiens) (UniProt P07947); settings: at 10 µM
[5] = molecular target: T1, Tyrosine-protein kinase ZAP-70 (Homo sapiens) (UniProt P43403); settings: at 1 µM
T1 sequence (whole entry): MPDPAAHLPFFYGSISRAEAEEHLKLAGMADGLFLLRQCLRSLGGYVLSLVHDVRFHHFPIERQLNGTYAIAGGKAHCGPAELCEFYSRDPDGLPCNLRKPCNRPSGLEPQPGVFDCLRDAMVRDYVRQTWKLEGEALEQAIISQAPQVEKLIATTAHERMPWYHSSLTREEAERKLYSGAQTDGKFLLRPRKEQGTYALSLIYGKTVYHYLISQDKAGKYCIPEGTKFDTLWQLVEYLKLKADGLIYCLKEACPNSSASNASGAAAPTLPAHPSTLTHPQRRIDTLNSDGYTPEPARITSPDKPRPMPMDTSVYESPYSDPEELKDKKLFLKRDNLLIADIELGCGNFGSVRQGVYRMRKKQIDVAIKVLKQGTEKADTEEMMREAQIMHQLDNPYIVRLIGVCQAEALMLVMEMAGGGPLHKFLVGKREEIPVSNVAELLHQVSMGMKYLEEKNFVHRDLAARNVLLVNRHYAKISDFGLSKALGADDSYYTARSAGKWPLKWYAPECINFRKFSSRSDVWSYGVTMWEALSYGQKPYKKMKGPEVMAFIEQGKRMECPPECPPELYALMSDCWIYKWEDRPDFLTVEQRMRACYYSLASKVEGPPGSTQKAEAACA

[6] = molecular target: Death-associated protein kinase 3 (Homo sapiens) (UniProt O43293); settings: at 10 µM
Chain of Death-associated protein kinase 3 (Homo sapiens) (O43293 whole entry, looked up): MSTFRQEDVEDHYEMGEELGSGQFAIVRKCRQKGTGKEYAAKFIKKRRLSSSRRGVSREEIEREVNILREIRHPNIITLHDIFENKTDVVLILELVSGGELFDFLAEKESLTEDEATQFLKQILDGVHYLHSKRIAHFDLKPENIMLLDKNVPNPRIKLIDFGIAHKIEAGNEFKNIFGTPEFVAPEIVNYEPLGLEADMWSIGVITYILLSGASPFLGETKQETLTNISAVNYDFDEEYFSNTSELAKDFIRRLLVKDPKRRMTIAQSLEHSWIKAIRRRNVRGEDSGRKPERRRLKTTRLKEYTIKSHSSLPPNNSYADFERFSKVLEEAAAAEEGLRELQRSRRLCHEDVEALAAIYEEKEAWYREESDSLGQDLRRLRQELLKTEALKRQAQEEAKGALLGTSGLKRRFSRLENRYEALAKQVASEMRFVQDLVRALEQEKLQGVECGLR

[7] = molecular target: RAF proto-oncogene serine/threonine-protein kinase (Homo sapiens) (UniProt P04049); settings: at 1 µM
Chain of RAF proto-oncogene serine/threonine-protein kinase (Homo sapiens) (P04049 whole entry): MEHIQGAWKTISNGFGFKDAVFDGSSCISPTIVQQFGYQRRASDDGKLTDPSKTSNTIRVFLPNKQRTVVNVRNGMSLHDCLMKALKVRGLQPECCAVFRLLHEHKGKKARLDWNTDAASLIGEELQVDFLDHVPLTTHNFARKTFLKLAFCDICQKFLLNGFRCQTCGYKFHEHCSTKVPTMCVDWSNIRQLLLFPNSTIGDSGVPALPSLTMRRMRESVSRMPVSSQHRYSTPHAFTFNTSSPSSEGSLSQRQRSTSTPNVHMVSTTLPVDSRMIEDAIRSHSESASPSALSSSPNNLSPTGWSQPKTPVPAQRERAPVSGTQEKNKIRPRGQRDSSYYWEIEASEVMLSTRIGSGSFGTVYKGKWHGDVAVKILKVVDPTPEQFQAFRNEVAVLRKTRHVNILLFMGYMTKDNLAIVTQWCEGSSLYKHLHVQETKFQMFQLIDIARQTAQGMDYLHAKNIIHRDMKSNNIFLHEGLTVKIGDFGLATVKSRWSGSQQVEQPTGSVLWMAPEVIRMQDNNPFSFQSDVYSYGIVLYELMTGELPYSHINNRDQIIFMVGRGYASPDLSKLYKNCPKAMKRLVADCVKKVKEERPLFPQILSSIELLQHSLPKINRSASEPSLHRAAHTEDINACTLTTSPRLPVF

[8] = molecular target: RAF proto-oncogene serine/threonine-protein kinase (Homo sapiens) (UniProt P04049); settings: at 10 µM
[9] = molecular target: Mast/stem cell growth factor receptor Kit (Homo sapiens) (UniProt P10721); settings: at 1 µM
Chain of Mast/stem cell growth factor receptor Kit (Homo sapiens) (P10721 whole entry): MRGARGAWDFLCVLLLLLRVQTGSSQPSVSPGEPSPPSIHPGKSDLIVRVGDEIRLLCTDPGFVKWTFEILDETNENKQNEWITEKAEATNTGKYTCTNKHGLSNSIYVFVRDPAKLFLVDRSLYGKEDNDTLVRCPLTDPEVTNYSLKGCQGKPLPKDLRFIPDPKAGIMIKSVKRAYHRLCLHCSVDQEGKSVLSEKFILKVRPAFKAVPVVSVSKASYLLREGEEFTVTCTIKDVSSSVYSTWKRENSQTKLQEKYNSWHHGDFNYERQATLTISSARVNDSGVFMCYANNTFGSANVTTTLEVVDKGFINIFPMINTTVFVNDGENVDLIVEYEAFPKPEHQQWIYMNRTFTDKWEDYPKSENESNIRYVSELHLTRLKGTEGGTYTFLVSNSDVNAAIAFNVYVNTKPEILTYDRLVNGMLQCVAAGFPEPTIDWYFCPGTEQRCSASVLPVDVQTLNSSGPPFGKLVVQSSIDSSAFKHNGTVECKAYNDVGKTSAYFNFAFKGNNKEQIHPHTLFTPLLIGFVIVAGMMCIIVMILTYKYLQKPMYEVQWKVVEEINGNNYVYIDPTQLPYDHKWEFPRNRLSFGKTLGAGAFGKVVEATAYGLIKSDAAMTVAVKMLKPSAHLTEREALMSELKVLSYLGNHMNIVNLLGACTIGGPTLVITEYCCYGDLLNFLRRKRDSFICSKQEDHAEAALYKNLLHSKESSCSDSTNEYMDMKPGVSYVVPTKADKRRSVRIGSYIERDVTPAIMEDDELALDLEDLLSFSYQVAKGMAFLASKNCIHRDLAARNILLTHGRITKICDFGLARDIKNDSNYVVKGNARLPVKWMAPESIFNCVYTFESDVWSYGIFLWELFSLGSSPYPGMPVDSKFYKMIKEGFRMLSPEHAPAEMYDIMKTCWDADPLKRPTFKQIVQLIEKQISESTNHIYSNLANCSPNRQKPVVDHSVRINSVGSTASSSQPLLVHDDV

[10] = molecular target: Mast/stem cell growth factor receptor Kit (Homo sapiens) (UniProt P10721); settings: at 10 µM
[11] = molecular target: Proto-oncogene tyrosine-protein kinase Src (Homo sapiens) (UniProt P12931); settings: at 1 µM
[12] = molecular target: Proto-oncogene tyrosine-protein kinase Src (Homo sapiens) (UniProt P12931); settings: at 10 µM
[13] = molecular target: Serine/threonine-protein kinase WNK3 (Homo sapiens) (UniProt Q9BYP7); settings: at 1 µM
[14] = molecular target: Serine/threonine-protein kinase mTOR (Homo sapiens) (UniProt P42345); settings: at 1 µM
[15] = molecular target: Serine/threonine-protein kinase mTOR (Homo sapiens) (UniProt P42345); settings: at 10 µM
[16] = molecular target: Serine/threonine-protein kinase mTOR (Homo sapiens) (UniProt P42345); settings: at 1 µM; remark: listed apart in the source
[17] = molecular target: Serine/threonine-protein kinase mTOR (Homo sapiens) (UniProt P42345); settings: at 10 µM; remark: listed apart in the source
[18] = molecular target: T2, Eukaryotic elongation factor 2 kinase (Homo sapiens) (UniProt O00418); settings: at 1 µM
T2 sequence (whole entry): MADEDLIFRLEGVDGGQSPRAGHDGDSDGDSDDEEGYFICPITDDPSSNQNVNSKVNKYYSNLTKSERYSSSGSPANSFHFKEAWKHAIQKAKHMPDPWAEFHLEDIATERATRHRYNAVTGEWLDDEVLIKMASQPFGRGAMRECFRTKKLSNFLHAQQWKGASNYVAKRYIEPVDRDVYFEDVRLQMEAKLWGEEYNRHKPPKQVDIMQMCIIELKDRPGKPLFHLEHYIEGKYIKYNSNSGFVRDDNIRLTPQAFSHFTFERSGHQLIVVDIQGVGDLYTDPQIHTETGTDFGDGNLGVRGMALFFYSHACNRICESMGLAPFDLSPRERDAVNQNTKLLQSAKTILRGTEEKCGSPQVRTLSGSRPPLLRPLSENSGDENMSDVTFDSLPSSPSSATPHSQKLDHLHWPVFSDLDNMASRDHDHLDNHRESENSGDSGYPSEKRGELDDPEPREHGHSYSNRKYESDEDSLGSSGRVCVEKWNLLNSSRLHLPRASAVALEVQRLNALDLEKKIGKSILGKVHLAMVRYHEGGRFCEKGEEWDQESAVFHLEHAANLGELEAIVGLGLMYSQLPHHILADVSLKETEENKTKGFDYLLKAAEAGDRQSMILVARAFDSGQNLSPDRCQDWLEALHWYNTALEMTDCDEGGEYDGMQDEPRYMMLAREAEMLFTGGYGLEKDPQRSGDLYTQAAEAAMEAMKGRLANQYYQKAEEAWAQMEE

[19] = molecular target: T2, Eukaryotic elongation factor 2 kinase (Homo sapiens); settings: at 10 µM
[20] = molecular target: Death-associated protein kinase 3 (Homo sapiens) (UniProt O43293); settings: at 1 µM

Chain of Serine/threonine-protein kinase WNK3 (Homo sapiens) (Q9BYP7 whole entry): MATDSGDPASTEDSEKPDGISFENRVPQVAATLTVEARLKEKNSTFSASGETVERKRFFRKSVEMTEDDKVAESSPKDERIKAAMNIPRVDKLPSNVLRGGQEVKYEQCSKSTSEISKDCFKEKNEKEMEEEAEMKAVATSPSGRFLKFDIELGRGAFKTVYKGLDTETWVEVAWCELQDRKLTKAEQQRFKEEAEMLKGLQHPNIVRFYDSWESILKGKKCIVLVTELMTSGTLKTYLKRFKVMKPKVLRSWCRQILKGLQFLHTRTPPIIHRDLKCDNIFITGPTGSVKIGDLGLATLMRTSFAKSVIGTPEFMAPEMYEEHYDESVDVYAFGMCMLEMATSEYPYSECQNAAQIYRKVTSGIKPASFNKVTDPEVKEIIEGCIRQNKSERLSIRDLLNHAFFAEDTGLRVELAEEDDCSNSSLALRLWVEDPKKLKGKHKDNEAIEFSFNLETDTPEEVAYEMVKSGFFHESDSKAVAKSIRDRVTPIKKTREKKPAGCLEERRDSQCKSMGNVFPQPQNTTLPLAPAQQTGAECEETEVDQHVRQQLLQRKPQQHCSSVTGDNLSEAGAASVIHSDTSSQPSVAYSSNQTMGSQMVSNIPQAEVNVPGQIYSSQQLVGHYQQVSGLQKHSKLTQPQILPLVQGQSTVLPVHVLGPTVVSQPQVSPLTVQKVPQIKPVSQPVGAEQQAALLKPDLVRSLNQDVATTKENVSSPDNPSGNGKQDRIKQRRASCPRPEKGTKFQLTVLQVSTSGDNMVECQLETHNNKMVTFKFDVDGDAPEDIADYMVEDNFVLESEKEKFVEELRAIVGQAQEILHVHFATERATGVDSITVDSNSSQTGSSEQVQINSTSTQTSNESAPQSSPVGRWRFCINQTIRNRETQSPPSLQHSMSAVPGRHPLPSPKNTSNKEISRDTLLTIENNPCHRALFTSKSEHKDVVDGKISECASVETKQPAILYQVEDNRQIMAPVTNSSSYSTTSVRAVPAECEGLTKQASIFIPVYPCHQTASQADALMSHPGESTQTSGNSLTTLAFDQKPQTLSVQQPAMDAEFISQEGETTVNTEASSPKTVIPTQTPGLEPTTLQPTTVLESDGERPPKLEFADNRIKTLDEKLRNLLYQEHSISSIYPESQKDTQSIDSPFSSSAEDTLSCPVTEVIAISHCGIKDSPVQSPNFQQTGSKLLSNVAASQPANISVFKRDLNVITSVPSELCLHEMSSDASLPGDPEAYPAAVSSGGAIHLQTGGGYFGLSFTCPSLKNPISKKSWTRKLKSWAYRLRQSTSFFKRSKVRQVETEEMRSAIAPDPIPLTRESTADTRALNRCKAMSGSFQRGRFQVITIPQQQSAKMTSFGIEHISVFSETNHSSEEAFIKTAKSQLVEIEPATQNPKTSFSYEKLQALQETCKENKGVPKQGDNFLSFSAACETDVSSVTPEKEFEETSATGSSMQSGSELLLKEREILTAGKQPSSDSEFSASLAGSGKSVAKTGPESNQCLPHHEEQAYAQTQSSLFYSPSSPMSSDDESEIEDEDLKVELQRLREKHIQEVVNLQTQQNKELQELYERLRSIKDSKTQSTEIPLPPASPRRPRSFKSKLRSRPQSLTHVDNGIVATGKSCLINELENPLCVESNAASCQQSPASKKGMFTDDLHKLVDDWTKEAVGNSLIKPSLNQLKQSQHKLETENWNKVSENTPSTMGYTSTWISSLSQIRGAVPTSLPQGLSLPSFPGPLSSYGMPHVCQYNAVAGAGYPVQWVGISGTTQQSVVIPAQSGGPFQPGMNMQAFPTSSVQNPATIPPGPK

Row | Compound | residual activity [1] | residual activity [2] | residual activity [3] | residual activity [4] | residual activity [5] | residual activity [6] | residual activity [7] | residual activity [8] | residual activity [9] | residual activity [10] | residual activity [11] | residual activity [12] | residual activity [13] | residual activity [14] | residual activity [15] | residual activity [16] | residual activity [17] | residual activity [18] | residual activity [19] | residual activity [20]
1 | O=C(c1cc2cc(O)ccc2[nH]1)c1cc2cc(O)ccc2[nH]1 | 35% | 44% | 6% | 0% | 127% | 49% | 76% | 72% | 33% | 5% | 28% | 3% | – | – | – | – | – | – | – | –
2 | O=c1cc(N2CCNCC2)oc2c(-c3ccccc3)cccc12 | 80% | 98% | – | 91% | 103% | 99% | 88% | 87% | 97% | 95% | 94% | 99% | 133% (inactive) | 90% | 99% | 76% | 90% | – | – | –
3 | NC(=O)c1ccc(-c2nc(-c3ccc4c(c3)OCCO4)c(-c3ccccn3)[nH]2)cc1 | 96% | 98% | – | – | 88% | – | 85% | 55% | – | – | 96% | 94% | 123% (inactive) | 100% | 84% | – | 85% | – | – | –
4 | Cn1c2ccccc2c2c3c(c4c5ccccc5n(CCC#N)c4c21)CNC3=O | 78% | – | 45% | 61% | 81% | – | 72% | 93% | 113% | 82% | 69% | 79% | 105% (inactive) | 115% | 112% | 72% | 99% | 100% (inactive) | 116% | –
5 | O=c1cc(N2CCOCC2)oc2c1ccc1ccccc12 | 84% | 92% | 103% | 95% | – | 85% | 83% | 89% | – | 100% | 92% | 90% | 103% (inactive) | 95% | 93% | – | 107% | – | – | 105%
6 | O=C1Cc2c([nH]c3ccc(Br)cc23)-c2ccccc2N1 | 67% | 70% | 42% | 9% | – | – | 75% | 69% | – | – | – | – | 88% (inactive) | – | – | – | – | – | – | –
8 | COc1ccc(-c2cnc3c(-c4ccsc4)cnn3c2)cc1 | – | – | – | – | 122% | – | 86% | 97% | 100% | 85% | 77% | – | – | – | – | – | 90% | – | – | –
9 | O=C(Nc1ccc(Cl)cc1)c1ccccc1NCc1ccncc1 | – | – | 117% | 75% | – | – | 41% | 9% | 17% | -1% | 78% | – | – | – | – | – | 69% | – | – | –
10 | COc1ccc(Cl)cc1NC(=O)Nc1cc(C)nc2ccccc12 | – | 78% | – | – | – | 87% | 79% | – | – | – | – | – | 94% (inactive) | – | – | – | – | – | – | 88%
11 | O=C1Cc2c([nH]c3ccc([N+](=O)[O-])cc23)-c2ccccc2N1 | – | – | 56% | 20% | 125% | – | – | – | 110% | 109% | 53% | 29% | – | 120% | 114% | 104% | 100% | – | – | –
12 | Nc1nccc(-c2c(-c3ccc(F)cc3)ncn2C2CCNCC2)n1 | – | 77% | 78% | 11% | 130% | – | 64% | 21% | 121% | – | 117% | 66% | – | – | – | – | 78% | 117% (inactive) | – | –
13 | CCN(CC)CCNC(=O)c1c(C)[nH]c(/C=C2\C(=O)Nc3ccc(Cl)cc32)c1C | – | 63% | 2% | -1% | 116% | 17% | – | – | -1% | 0% | 48% | 13% | – | – | – | – | – | – | – | 44%
14 | Nc1ncnc2[nH]nc(Nc3ccc(F)cc3)c12 | – | – | 93% | 21% | 99% | 107% | 56% | 16% | 106% | 106% | 100% | 54% | 101% (inactive) | 98% | 90% | 91% | 95% | – | – | 116%
15 | CCCCc1c(-c2ccc(OC)cc2)[nH]c2nccnc12 | – | – | 51% | 69% | 111% | – | – | – | – | – | 61% | 41% | – | – | – | 108% | – | – | – | –
